# Bioassay records deposited in PubChem BioAssay by National Center for Advancing Translational Sciences (NCATS).
# Only some compounds are listed: those with a hit (about 8.3% of all), similar ones and a draw of the others.
# FMDV inh: antivirals against foot and mouth disease virus; FMDV antiviral cell-based qHTS; Potency, µM (series often up to 57.9 µM), actives largely listed as inhibitors; actives 1.2% (n = 410,000); AID 1159524; calls by dose curve; tested in HEK293T cells; further: read-out not given here; nearly all actives have a fitted effect of over 45% in size
# FBPA Giardia inh: Giardia lamblia aldolase inhibition | Potency, µM (doses to about 59.6 µM), usual class: inhibitors | actives 0.71% (n = 290,000) | A8B2U2 | purified Giardia FBPA; further: nearly all actives have a fitted effect of over 55% in size
# Target sequence (A8B2U2 whole entry, looked up): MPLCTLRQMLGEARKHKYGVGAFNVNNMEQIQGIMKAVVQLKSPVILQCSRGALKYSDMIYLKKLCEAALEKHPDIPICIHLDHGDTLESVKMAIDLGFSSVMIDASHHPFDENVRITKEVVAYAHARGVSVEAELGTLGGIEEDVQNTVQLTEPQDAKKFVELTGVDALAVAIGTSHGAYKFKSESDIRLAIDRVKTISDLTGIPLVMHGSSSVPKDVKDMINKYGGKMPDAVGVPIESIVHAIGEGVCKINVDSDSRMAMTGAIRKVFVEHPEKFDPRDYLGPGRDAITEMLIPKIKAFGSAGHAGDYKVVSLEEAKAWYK
#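 40 nM FBPA preincubated 10 min at RT with compound (up to 57.5 uM final), then substrate plus GAPDH/TPI/NAD/arsenate coupling and diaphorase/resazurin added. Fluorescence read after 20 min at RT, 525/598 nm.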
# Lassa entry inh: inhibitors of Lassa virus binding or cell entry; Lassa virus pseudotype entry inhibition, cell reporter; Potency, µM (series often up to 37.9 µM), most hits filed as inhibitors; actives 1.2% (n = 300,000); calls by dose curve; tested in HEK293 cells; further: nearly all actives have a fitted effect of over 50% in size
# MARV entry inh: blocks Marburg virus binding to or entry into cells. Marburg virus pseudotyped entry inhibition, cell reporter. Potency, µM (top dose mostly 37.8 µM), hits mostly inhibitors. actives 1.8% (n = 300,000). AID 540276; calls by dose curve; tested in HEK293 cells
# HCMV inh: human cytomegalovirus inhibition | HFF cells, HCMV-luciferase reporter, 72 h; active compounds read low | activity change, negative = inhibition, % at 57.5 µM | actives 4.5% (n = 410,000) | AID 1259415; in the data active means activity change below about -60%; inconclusive means no clear call, values can overlap the other calls; inactive means above about -39%
#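 Cell-based, HFFs, 1000 cells/well, 16 h 37C; cpds in DMSO + HCMV-luc, MOI 1 PFU/cell; 72 h 37C; OneGlo luminescence after 5 min RT; norm. to buffer vs Salinomycin 10uM.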
# HCV inhibitor: blocks hepatitis C virus. Huh7.5.1 HCVcc-Cre infection, luciferase reporter, 44 h. Potency, µM (highest dose often 41.8 µM), actives largely listed as inhibitors. actives 3.4% (n = 340,000). AID 651820
#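 After 44 h co-culture of compound, cells and HCVcc-Cre (~0.5 moi), substrate is added for 15 min at room temperature and luciferase measured over 15 sec. Cells were seeded at 1,000/well and pre-cultured 4 h.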
# A number is an active result; i = inactive; ? = inconclusive; nt = not tested or not shown; [ ] = another dose, or the depositor's remark. Unless noted, the call rests on the fitted dose curve; in most records, active means well fitted curve in the direction sought with a large enough effect; inconclusive means small, poorly fitted or top-dose-only effect, or another doubt; inactive means no such curve, though single readings can be large; an effect the other way counts as inactive or inconclusive.
SMILES,FMDV inh,FBPA Giardia inh,Lassa entry inh,MARV entry inh,HCMV inh,HCV inhibitor
Cc1cc(F)ccc1S(=O)(=O)Nc1ccccc1C(=O)Nc1ccccc1-c1nc2ccccc2[nH]1,i,i,11µM,?,nt,7.9µM
O=C(Nc1nc(-c2ccccc2Cl)cs1)c1cccnc1,?,i,i,i,i,31.6µM
Cc1cc(Cl)ccc1NC(=S)NCCCO,i,i,i,i,i,i
CN1CCN(c2ccc(NC(=O)c3ccc(Br)o3)cc2)CC1,i,nt,nt,nt,i,i
c1cn2cc(-c3ccc4c(c3)OCO4)nc2s1,i,i,10.3µM,?,i,i
Nc1ncnc2c1ncn2[C@@H]1O[C@H](CNC(=O)OC[C@@H](N)Cc2ccccc2)[C@@H](O)[C@H]1O,i,nt,nt,nt,i,nt
COc1ccc(N2CCN(C(=O)c3cc(S(=O)(=O)N4CCCCCC4)cn3C)CC2)cc1,i,nt,i,nt,i,nt
CCCCNC(=S)N1CCn2cccc2C1c1ccccc1 (centres undefined),i,i,i,?,i,i
O=C1CN(C(=O)CSc2nc3ccccc3c(=O)n2Cc2ccc(F)cc2)c2ccccc2N1,i,i,?,?,-64,?
COC(=O)[C@]12C[C@H](CC(=O)N3CCC(c4ccccc4)CC3)C(=O)N(Cc3ccc4c(c3)OCO4)C1=C[C@H](C(C)(C)C)O[C@@H]2C,nt,nt,nt,nt,i,nt
Cc1ccc(OCC(=O)Nc2ccc(C(=O)OCc3cc(=O)n4ccsc4n3)cc2)cc1C,35µM,nt,i,nt,i,nt
CCN(CC)c1ccc(/C=C/c2cccc[n+]2C)c(OC)c1,?,i,?,2.8µM,-97,0.89µM
COC[C@@H](O)[C@H]1OCc2ccccc2[C@H]1C=Cc1ccccc1,nt,nt,nt,i,nt,nt
Cc1cc(N=Cc2c(O)n(-c3ccc(C)c(C)c3)c(=O)c3ccccc23)no1,nt,i,i,i,-64,i
Cc1c(C(=O)NCCC2=CCCCC2)oc2ccc(S(=O)(=O)N3CCOCC3)cc12,14.1µM,i,8.2µM,?,-68.9,10µM
Cc1ccc(-c2nc3cc(C)ccc3o2)cc1,10µM,i,14µM,?,i,i
CC(C)C(=O)Nc1ccc(COc2ccccc2CN(Cc2ccccc2)C(=O)OC(C)(C)C)cc1,i,nt,nt,nt,-74.3,i[8.37 µM]
Fc1ccc(-c2nn3ncccc3c2-c2ccnc(Nc3ccc4c(c3)OCCO4)n2)cc1,nt,nt,7.9µM,nt,nt,nt
COc1ccc(S(=O)(=O)N2CCN(Cc3ccc4c(c3)OCO4)CC2)cc1OC,i,nt,i,i,i,nt
CC(C)(C)c1cc(CCC(=O)NNC(=O)c2ccco2)cc(C(C)(C)C)c1O,i,i,i,8.9µM,i,?
Cc1nn(-c2ccc([N+](=O)[O-])cc2)c2c1C(c1ccc(OC(F)F)cc1)N1C(=N2)C(=O)Nc2ccccc21 (centres undefined),i,i,?,?,i,2µM
O=S(=O)(O)c1nc2ccccc2n1Cc1cccc2ccccc12,nt,i,nt,nt,nt,nt
CN1CCN(CCCNC(=O)c2ccc(/C=C3\Oc4ccccc4N(Cc4ccccc4F)C3=O)cc2)CC1,i,i,nt,nt,i,14.1µM
C/C(=N\NC(=O)c1cc(C2CC2)nc2ccccc12)c1ccc(O)cc1O,i,i,?,?,-60.6,6.31µM
Cn1cc(SCC(=O)N2CCOCC2)c2ccccc21,i,i,nt,nt,i,i
SMILES,FMDV inh,FBPA Giardia inh,Lassa entry inh,MARV entry inh,HCMV inh,HCV inhibitor
COc1ccc2[nH]cc(CCNC(=O)c3ccccc3Cl)c2c1,i,i,i,i,-84,i
O=S(=O)(Nc1ccc(N2CCCCC2)cc1)c1ccccc1F,i,i,i,i,i,i
COC1=C[C@H](C(=O)N2CCCC2)[C@H](C)[C@@H](c2ccccc2)CC1=O,nt,nt,?,i,nt,nt
CCCCC#CC1C=CC(Oc2ccc(OC)cc2)C(CO)O1 (centres undefined),nt,i[12.9 µM],nt,nt,nt,nt
COc1ccc(/C=C2\CCc3ccccc3C2=O)cc1Cn1cccn1,i,i,?,18µM,?,?
CON(C)C(=O)c1nnc2c(n1)[nH]c1ccccc12,nt,i[12.9 µM],nt,nt,nt,nt
COc1ccc2cc3c(N)nn(C(=O)Cc4ccccc4OC)c3nc2c1,i,i,nt,nt,i,?
O=C(Nc1ccccc1)c1ccccc1OCc1ccc(F)cc1,i,i,nt,nt,i,?
CCc1ccc(-n2c(=O)c3sc4ccccc4c3n(CC(=O)NC3CCCCC3)c2=O)cc1,i,nt,i,i,i,nt
CC(=O)c1ccc(N2CCC(c3cc(-c4ccc(Cl)cc4)n[nH]3)CC2)c([N+](=O)[O-])c1,?,i,i,i,nt,?
Cc1sc(NC(=O)c2ccco2)c(C(c2cccnc2)N2CCN(c3ccc(F)cc3)CC2)c1C (centres undefined),?,i,nt,nt,-100.0,11.2µM
CCNC(=O)OC1CNC(C#Cc2cc3ncnc(Nc4ccc(OCc5cccc(F)c5)c(Cl)c4)c3s2)C1 (centres undefined),nt,nt,7.91µM,nt,nt,nt
Cc1ccc(S(=O)(=O)NCc2ccncc2)cc1C,i,i,?,?,-67.6,2.24µM
Cc1occc1C(=O)N/N=C/c1ccc(-c2ccccc2)cc1,i,i,7.94µM,?,i,i
COc1cccc(CNC(=O)c2c(OC)cc(=O)n3c2CCN(C(=O)c2ccccc2Cl)CC3)c1,i,nt,nt,nt,nt,nt
CCN1CCN(c2cc(C)c3cc(NC(=O)c4cc(Br)ccc4Cl)ccc3n2)CC1,i,nt,?,?,-72.2,nt
CCCCC[C@H](O)/C=C/C1C(=O)C=C[C@H]1C/C=C\CCCC(=O)OC (some centres undefined),25µM,nt,nt,nt,-110,?
CCNc1oc(-c2ccc(COc3ccc(Cl)cc3)o2)nc1C#N,?,nt,i,i,i,nt
C=C[C@@H](C1=CC(=O)C(OC)=C(OC)C1=O)c1ccccc1,?,22µM,nt,nt,nt,nt
O=[N+]([O-])c1ccc(SCc2c(F)cccc2Cl)nc1,i,i,i,?,-61,i
CCn1c2ccccc2c2cc(C3C(C#N)=C(N)Oc4n[nH]c(COC)c43)ccc21 (centres undefined),?,i,?,5.2µM,i,?
COC(=O)[C@@]1(Sc2ccc(OC)cc2)CC(=O)N(c2ccc(OC(C)C)cc2CO)[C@@H]1c1ccc(OC(C)C)c(OC)c1,nt,nt,nt,nt,i,nt
CCc1cccc(NC(=O)C2CCN(S(=O)(=O)c3cccs3)CC2)c1,?,i,i,i,i,?
CCCCC(=O)Nc1cc(-c2cn3cccnc3n2)ccc1C,i,nt,i,nt,i,nt
Cc1cccc(OCCN2CSC(=S)N(C)C2)c1,i,i,i,i,i,i
SMILES,FMDV inh,FBPA Giardia inh,Lassa entry inh,MARV entry inh,HCMV inh,HCV inhibitor
c1ccc2c(N3CCCCC3)ncnc2c1,i,i,i,i,-91,?
Cc1ccc(CNC(=O)c2ccc(-n3c(C)cc4c3CCCC4)cc2)cc1,i,nt,?,nt,i,nt
O=C(COC(=O)c1cccc(F)c1)Nc1ccc(Cl)cn1,i,nt,nt,nt,-99,i
CCOc1ccccc1NC(=O)CSc1ncc2c(n1)-c1ccccc1N(CC)S2(=O)=O,i,nt,i,nt,i,nt
O=C1CN(C(=O)CSc2nncs2)c2ccccc2N1,i,i,i,?,i,i
COc1ccc(Cc2nc3ccc(C(=O)N(C)Cc4nccs4)cc3o2)cc1OC,i,nt,nt,nt,-64.9,?
O=[N+]([O-])c1ccc(-c2cn3ccccc3n2)cc1,i,nt,nt,nt,-65,i
